Experimental data taken from article PMC11006913.

target: PITX2 (Homo sapiens, UniProt Q99697 72-157); test: PBM; 200 nM protein, PBS; settings: dsDNA, one strand shown

| Sequence | binding signal |
| --- | --- |
| GGAATAAA | 9.51 upbm affinity estimate (log intensity, higher = more binding, comparable within an allelic series) |
| ACGTTCCG | 7.96 upbm affinity estimate (log intensity, higher = more binding, comparable within an allelic series) |
| TATTAGCA | 10.1 upbm affinity estimate (log intensity, higher = more binding, comparable within an allelic series) |
| ATTACAGA | 9.82 upbm affinity estimate (log intensity, higher = more binding, comparable within an allelic series) |
| AGCGATGC | 7.81 upbm affinity estimate (log intensity, higher = more binding, comparable within an allelic series) |
| AAGATAAT | 10.6 upbm affinity estimate (log intensity, higher = more binding, comparable within an allelic series) |
| GAACACGA | 8.02 upbm affinity estimate (log intensity, higher = more binding, comparable within an allelic series) |
| GACAACGC | 7.92 upbm affinity estimate (log intensity, higher = more binding, comparable within an allelic series) |
| AAGGGATT | 11.6 upbm affinity estimate (log intensity, higher = more binding, comparable within an allelic series) |
| AGCGTGGG | 8.14 upbm affinity estimate (log intensity, higher = more binding, comparable within an allelic series) |
| ACTGGTGC | 7.7 upbm affinity estimate (log intensity, higher = more binding, comparable within an allelic series) |
| CACCGGGC | 7.98 upbm affinity estimate (log intensity, higher = more binding, comparable within an allelic series) |
| CGCCAGCA | 8 upbm affinity estimate (log intensity, higher = more binding, comparable within an allelic series) |
| CGCCTGTC | 8.14 upbm affinity estimate (log intensity, higher = more binding, comparable within an allelic series) |
| AGCACGCC | 8.07 upbm affinity estimate (log intensity, higher = more binding, comparable within an allelic series) |
| CTAAATCC | 12.4 upbm affinity estimate (log intensity, higher = more binding, comparable within an allelic series) |
| AGTGCCTC | 7.74 upbm affinity estimate (log intensity, higher = more binding, comparable within an allelic series) |
| ACAGGGTG | 7.94 upbm affinity estimate (log intensity, higher = more binding, comparable within an allelic series) |
| CATGTTCG | 8.09 upbm affinity estimate (log intensity, higher = more binding, comparable within an allelic series) |
| GATGATAA | 9.84 upbm affinity estimate (log intensity, higher = more binding, comparable within an allelic series) |

| Sequence | binding signal |
| --- | --- |
| GAATATTA | 9.35 upbm affinity estimate (log intensity, higher = more binding, comparable within an allelic series) |
| AATTCCAC | 9.99 upbm affinity estimate (log intensity, higher = more binding, comparable within an allelic series) |
| CCATTCAC | 8.31 upbm affinity estimate (log intensity, higher = more binding, comparable within an allelic series) |
| GTGCCAGA | 8.11 upbm affinity estimate (log intensity, higher = more binding, comparable within an allelic series) |
| AAAGCCGA | 9.6 upbm affinity estimate (log intensity, higher = more binding, comparable within an allelic series) |
| CAGTACTG | 7.98 upbm affinity estimate (log intensity, higher = more binding, comparable within an allelic series) |
| ACAATCCC | 10.3 upbm affinity estimate (log intensity, higher = more binding, comparable within an allelic series) |
| CCTTCCAC | 8.11 upbm affinity estimate (log intensity, higher = more binding, comparable within an allelic series) |
| GAAGGTCA | 7.87 upbm affinity estimate (log intensity, higher = more binding, comparable within an allelic series) |
| CCGAGCAG | 8.01 upbm affinity estimate (log intensity, higher = more binding, comparable within an allelic series) |
| GCTTAGAA | 10.2 upbm affinity estimate (log intensity, higher = more binding, comparable within an allelic series) |
| GCGCTTAA | 11.1 upbm affinity estimate (log intensity, higher = more binding, comparable within an allelic series) |
| GGAGGAAC | 8.06 upbm affinity estimate (log intensity, higher = more binding, comparable within an allelic series) |
| GAGTGCGC | 7.98 upbm affinity estimate (log intensity, higher = more binding, comparable within an allelic series) |
| TATGATCA | 9.32 upbm affinity estimate (log intensity, higher = more binding, comparable within an allelic series) |
| ATCTAATG | 9.77 upbm affinity estimate (log intensity, higher = more binding, comparable within an allelic series) |
| ACAGATCT | 9.05 upbm affinity estimate (log intensity, higher = more binding, comparable within an allelic series) |
| CATTATTC | 9.49 upbm affinity estimate (log intensity, higher = more binding, comparable within an allelic series) |
| CGGTGATA | 9.92 upbm affinity estimate (log intensity, higher = more binding, comparable within an allelic series) |
| ATCCTTAC | 9.47 upbm affinity estimate (log intensity, higher = more binding, comparable within an allelic series) |
